Holding throughout (assay): DAPPL (digital affinity profiling via proximity ligation, sequencing); 10 mM Tris-HCl pH 7.5, 50 mM NaCl, 1 mM DTT, 4% glycerol, room temperature, 30 min; GST-TFs on glutathione beads, 16-mer random dsDNA library, 0.1% formaldehyde crosslink after washing; high values mean tight binding
Common to all, as to settings: protein: recombinant; tags: N-terminal GST; dsDNA, one strand shown

In one assay the target is T1, FLI1 (Homo sapiens, UniProt Q01543 1-452).
T1 sequence: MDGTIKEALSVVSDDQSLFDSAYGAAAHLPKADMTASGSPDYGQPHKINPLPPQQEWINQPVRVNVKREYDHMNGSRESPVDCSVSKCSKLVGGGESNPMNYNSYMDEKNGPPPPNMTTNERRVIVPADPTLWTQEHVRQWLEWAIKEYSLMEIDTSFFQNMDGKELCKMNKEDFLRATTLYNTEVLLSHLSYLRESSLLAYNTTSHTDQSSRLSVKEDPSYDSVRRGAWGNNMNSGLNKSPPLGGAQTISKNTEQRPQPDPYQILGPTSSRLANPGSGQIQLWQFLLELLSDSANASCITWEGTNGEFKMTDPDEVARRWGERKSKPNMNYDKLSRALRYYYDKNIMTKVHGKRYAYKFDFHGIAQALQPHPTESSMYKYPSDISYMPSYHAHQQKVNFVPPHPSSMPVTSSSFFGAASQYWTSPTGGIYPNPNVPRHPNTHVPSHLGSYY
In short, it runs like this:
(§1)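 Sequencing on an Illumina NextSeq500 followed washing, crosslinking with 0.1% formaldehyde, proximity ligation (BsaI/T4 ligase, 1 h, 37 °C) and PCR amplification of pools that had been incubated for 30 min at room temperature with 200 nmole of a random double-stranded 16-mer DNA library in Tris/NaCl/DTT/glycerol buffer. Each pool held DNA-barcoded human transcription factors, expressed in yeast as GST fusions and captured on glutathione beads, plus a tag-only sample. Binding signal is a hexamer's read frequency for a factor divided by its frequency in the tag-only sample.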

A further assay concerns the target T2, ELK1 (Homo sapiens, UniProt P19419 1-428).
T2 sequence: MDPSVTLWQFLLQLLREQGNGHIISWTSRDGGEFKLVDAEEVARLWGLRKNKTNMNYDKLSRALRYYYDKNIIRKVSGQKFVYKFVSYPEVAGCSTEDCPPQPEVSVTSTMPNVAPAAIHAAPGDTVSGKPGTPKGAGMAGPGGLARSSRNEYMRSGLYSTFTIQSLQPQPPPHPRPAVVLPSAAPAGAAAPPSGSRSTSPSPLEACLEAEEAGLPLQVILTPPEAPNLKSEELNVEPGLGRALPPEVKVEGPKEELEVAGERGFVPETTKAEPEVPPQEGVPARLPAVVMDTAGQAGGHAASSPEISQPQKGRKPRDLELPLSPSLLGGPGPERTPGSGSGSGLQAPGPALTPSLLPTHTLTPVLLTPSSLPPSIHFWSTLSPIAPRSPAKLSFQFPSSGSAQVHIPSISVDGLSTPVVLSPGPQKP
In short, it runs like this: as §1

Another assay addresses T3, ERG (Homo sapiens, UniProt P11308 1-479).
T3 sequence: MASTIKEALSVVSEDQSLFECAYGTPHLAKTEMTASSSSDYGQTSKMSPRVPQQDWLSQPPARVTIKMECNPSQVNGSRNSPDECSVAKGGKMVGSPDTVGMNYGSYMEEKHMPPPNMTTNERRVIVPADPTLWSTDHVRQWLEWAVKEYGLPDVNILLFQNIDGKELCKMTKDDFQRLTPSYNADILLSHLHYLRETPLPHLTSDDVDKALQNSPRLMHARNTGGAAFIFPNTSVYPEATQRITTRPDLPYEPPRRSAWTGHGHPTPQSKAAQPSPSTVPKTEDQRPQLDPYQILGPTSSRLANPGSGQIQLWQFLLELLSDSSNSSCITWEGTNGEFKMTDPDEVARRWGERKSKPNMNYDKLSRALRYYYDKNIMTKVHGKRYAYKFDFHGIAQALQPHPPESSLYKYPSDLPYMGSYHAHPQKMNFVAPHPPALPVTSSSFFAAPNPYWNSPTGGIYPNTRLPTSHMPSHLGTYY
The essentials:
as §1

A further assay has as its target T4, EHF (Homo sapiens, UniProt Q9NZC4 1-300).
T4 sequence: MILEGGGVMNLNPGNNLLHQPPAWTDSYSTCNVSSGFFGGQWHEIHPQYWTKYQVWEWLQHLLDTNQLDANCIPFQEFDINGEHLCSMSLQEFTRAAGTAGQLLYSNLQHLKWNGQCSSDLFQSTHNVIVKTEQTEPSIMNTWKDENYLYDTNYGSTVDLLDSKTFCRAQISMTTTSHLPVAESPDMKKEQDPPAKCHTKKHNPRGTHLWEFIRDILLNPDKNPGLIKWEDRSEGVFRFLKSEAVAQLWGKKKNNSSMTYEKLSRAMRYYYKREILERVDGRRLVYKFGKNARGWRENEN
The essentials:
as §1

The target of the next assay is SPI1 (Homo sapiens, UniProt P17947 1-270). In short, it runs like this:
as §1

Another assay has as its target SPIB (Homo sapiens, UniProt Q01892 1-262). In short, it runs like this:
as §1

In the next assay the target is ETV5 (Homo sapiens, UniProt P41161 1-510). In short, it runs like this:
as §1

The next assay addresses T5, SPIC (Homo sapiens, UniProt Q8N5J4 1-248).
T5 sequence: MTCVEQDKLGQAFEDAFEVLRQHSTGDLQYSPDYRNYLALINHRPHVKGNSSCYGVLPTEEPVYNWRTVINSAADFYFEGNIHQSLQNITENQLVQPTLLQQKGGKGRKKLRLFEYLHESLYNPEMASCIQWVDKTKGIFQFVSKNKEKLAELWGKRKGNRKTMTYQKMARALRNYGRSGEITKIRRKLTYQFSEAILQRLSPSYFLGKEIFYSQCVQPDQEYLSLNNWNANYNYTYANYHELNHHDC
In short, it runs like this:
as §1

The target in a further assay is ELF4 (Homo sapiens, UniProt Q99607 1-663). The essentials:
as §1

Another assay has as its target T6, ELK4 (Homo sapiens, UniProt P28324-2 1-405).
T6 sequence: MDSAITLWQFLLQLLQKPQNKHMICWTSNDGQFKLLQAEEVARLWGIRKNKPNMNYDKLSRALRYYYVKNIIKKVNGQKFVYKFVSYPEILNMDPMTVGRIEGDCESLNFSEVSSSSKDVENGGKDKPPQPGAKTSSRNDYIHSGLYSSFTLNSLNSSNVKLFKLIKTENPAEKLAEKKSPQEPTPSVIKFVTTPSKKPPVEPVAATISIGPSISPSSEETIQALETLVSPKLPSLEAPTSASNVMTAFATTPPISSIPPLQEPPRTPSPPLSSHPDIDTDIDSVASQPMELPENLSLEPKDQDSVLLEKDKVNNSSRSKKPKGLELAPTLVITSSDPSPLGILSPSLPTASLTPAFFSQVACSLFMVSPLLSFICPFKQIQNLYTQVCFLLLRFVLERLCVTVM
In short, it runs like this: as §1

The target of another assay is T7, ETV2 (Homo sapiens, UniProt O00321 1-342).
T7 sequence: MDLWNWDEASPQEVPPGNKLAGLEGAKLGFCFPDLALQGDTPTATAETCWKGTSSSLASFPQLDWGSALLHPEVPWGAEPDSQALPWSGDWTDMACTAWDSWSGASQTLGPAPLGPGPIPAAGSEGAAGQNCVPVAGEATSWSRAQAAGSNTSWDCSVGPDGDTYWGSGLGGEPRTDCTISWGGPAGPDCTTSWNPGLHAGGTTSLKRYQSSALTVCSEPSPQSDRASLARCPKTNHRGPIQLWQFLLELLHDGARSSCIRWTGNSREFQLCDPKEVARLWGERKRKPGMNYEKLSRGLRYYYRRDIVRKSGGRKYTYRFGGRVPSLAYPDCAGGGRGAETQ
The essentials:
as §1

For the next assay, the target named is T8, ELF3 (Homo sapiens, UniProt P78545 1-371).
T8 sequence: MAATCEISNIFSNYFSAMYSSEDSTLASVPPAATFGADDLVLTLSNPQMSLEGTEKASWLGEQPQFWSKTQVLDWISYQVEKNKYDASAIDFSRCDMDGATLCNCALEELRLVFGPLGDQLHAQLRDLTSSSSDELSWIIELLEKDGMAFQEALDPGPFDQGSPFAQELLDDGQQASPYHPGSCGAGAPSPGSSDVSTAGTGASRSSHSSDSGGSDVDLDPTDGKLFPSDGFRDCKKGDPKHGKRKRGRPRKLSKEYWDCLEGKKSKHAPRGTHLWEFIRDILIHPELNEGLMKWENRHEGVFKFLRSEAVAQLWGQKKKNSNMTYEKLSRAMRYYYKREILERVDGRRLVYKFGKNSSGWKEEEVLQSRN
In short, it runs like this:
as §1

The target in a further assay is ETV1 (Homo sapiens, UniProt P50549 1-477). In short, it runs like this: as §1
A further assay addresses T9, GABPA (Homo sapiens, UniProt Q06546 1-454).
T9 sequence: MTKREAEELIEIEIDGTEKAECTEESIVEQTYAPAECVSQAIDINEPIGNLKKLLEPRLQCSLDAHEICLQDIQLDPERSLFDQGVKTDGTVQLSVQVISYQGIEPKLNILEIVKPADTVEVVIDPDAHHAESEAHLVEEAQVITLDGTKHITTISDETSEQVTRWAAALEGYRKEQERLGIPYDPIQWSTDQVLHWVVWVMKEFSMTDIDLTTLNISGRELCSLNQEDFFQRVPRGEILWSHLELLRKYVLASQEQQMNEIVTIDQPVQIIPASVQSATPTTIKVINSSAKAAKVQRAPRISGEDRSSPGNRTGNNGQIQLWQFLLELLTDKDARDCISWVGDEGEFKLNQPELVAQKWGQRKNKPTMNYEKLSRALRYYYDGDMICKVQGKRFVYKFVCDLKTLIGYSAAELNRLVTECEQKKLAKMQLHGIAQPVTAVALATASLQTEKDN
The essentials:
as §1

For a further assay, the target named is ELF1 (Homo sapiens, UniProt P32519 1-619). In short, it runs like this: as §1
Another assay addresses T10, ELK3 (Homo sapiens, UniProt P41970 1-407).
T10 sequence: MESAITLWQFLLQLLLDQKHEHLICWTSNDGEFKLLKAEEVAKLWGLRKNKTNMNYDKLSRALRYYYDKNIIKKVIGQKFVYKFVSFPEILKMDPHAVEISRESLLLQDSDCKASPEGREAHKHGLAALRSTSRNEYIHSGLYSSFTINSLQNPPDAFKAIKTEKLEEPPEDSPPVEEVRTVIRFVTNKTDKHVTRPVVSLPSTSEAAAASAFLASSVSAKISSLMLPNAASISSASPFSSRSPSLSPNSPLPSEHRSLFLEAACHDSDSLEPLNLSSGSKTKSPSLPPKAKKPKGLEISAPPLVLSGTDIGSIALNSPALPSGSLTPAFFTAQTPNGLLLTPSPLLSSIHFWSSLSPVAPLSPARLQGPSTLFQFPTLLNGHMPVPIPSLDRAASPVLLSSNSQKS
The essentials: as §1

The next assay addresses T11, FEV (Homo sapiens, UniProt Q99581 1-238).
T11 sequence: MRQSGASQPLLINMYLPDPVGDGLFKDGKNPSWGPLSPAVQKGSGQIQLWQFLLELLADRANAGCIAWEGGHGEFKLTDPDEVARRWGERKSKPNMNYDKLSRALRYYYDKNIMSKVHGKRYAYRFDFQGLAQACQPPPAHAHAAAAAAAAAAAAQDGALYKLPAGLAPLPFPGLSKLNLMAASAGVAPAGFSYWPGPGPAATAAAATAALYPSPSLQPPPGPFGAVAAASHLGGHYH
The essentials: as §1

Chain of SPIB (Q01892 whole entry): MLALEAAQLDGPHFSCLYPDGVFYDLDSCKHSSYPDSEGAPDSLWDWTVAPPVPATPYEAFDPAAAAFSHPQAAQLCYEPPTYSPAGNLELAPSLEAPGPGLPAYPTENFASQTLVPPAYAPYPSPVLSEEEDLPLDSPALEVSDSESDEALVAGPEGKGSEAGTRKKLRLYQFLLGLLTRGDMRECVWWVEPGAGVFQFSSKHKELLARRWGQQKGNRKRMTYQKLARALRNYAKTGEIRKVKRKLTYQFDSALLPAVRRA
Chain of ELF4 (Q99607 whole entry): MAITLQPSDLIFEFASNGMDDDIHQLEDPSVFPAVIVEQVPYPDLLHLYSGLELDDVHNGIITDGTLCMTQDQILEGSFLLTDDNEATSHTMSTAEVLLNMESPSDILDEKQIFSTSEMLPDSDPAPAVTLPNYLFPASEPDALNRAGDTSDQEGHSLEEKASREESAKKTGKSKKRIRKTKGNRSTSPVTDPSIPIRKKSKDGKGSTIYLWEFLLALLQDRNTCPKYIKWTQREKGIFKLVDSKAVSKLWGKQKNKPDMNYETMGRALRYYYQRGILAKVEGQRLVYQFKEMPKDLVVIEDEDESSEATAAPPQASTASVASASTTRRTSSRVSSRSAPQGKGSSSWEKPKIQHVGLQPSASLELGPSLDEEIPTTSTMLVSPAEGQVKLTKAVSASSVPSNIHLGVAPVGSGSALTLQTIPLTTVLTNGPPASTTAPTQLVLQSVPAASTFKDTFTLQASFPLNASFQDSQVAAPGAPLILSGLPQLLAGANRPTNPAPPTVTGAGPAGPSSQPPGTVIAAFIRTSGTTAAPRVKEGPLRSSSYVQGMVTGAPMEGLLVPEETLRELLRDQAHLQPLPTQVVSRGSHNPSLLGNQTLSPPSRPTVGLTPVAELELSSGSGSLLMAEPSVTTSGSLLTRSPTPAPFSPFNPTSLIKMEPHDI
Chain of ETV5 (P41161 whole entry): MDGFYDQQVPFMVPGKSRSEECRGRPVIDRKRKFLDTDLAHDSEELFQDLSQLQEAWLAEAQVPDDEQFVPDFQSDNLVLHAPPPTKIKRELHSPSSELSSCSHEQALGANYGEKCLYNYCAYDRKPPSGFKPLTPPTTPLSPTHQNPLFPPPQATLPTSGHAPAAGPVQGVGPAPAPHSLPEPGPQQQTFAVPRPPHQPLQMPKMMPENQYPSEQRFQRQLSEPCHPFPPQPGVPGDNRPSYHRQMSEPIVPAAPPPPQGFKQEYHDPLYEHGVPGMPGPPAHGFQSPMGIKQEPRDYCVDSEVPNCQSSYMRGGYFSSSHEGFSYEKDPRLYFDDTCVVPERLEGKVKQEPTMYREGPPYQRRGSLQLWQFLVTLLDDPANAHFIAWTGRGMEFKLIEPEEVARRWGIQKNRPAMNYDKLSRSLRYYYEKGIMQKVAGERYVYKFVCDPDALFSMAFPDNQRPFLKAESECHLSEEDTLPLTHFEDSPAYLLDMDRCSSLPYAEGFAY
Chain of ELF1 (P32519 whole entry): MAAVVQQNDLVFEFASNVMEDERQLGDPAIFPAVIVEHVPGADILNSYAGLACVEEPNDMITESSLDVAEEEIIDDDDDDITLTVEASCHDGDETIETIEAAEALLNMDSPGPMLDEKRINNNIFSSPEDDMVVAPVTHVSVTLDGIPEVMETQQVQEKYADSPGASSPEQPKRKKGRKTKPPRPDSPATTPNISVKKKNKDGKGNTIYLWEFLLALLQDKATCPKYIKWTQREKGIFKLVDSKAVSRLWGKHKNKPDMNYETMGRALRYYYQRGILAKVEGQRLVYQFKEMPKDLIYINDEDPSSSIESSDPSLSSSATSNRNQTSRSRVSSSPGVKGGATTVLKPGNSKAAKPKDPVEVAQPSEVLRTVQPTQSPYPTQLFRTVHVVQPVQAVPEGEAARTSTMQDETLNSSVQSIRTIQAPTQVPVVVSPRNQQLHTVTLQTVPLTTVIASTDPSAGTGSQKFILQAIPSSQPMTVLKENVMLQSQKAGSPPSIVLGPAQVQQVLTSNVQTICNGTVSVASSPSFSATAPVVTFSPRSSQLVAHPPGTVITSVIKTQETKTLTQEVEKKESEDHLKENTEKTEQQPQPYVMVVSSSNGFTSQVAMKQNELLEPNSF
Chain of ETV1 (P50549 whole entry): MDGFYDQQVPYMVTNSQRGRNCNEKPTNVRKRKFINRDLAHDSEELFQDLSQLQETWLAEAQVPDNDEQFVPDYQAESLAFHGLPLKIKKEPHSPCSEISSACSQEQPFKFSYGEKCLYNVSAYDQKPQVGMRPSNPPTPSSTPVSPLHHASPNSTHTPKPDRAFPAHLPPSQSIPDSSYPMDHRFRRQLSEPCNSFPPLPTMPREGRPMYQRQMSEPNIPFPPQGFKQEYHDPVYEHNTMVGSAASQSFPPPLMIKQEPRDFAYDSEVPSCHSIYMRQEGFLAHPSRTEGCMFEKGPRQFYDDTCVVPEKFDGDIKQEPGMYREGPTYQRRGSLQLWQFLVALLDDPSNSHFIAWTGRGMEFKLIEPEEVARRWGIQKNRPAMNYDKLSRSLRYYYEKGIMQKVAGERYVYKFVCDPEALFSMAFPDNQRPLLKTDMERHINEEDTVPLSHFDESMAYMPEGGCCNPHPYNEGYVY

With ATAGGT, the binding signal with FLI1 is 1.08 fold enrichment (6-mer frequency, TF over GST control); with ELK1, 1.01 fold enrichment (6-mer frequency, TF over GST control); with ERG, 1.01 fold enrichment (6-mer frequency, TF over GST control); with EHF, 1.04 fold enrichment (6-mer frequency, TF over GST control); with SPI1 it was 1.01 fold enrichment (6-mer frequency, TF over GST control); with SPIB, 1.04 fold enrichment (6-mer frequency, TF over GST control). Moreover, the binding signal was 1.08 fold enrichment (6-mer frequency, TF over GST control) with ETV5; 1.01 fold enrichment (6-mer frequency, TF over GST control) in the assay with SPIC; 1.01 fold enrichment (6-mer frequency, TF over GST control) with ELF4; 1.02 fold enrichment (6-mer frequency, TF over GST control) with ELK4; 1.11 fold enrichment (6-mer frequency, TF over GST control) with ETV2; 1.11 fold enrichment (6-mer frequency, TF over GST control) with ELF3. For the same sequence, in the assay with ETV1, the binding signal was 1.03 fold enrichment (6-mer frequency, TF over GST control).
CTGCAG: the binding signal in the assay with FLI1 was 1.13 fold enrichment (6-mer frequency, TF over GST control); in the assay with ELK1, 1.1 fold enrichment (6-mer frequency, TF over GST control); with GABPA, 1.16 fold enrichment (6-mer frequency, TF over GST control); in the assay with ELF1 it was 1.08 fold enrichment (6-mer frequency, TF over GST control); with EHF, 1.18 fold enrichment (6-mer frequency, TF over GST control); with SPI1, 1.14 fold enrichment (6-mer frequency, TF over GST control). Also, the binding signal was 1.08 fold enrichment (6-mer frequency, TF over GST control) with SPIB; 1.05 fold enrichment (6-mer frequency, TF over GST control) in the assay with ELK3; 1.1 fold enrichment (6-mer frequency, TF over GST control) with FEV; 1.11 fold enrichment (6-mer frequency, TF over GST control) in the assay with ETV5; 1.37 fold enrichment (6-mer frequency, TF over GST control) with SPIC; 1.17 fold enrichment (6-mer frequency, TF over GST control) with ELF4. Besides, the binding signal with ELK4 was 1.26 fold enrichment (6-mer frequency, TF over GST control); in the assay with ETV2 it was 1.3 fold enrichment (6-mer frequency, TF over GST control); in the assay with ELF3, 1.02 fold enrichment (6-mer frequency, TF over GST control).

Values taken from article PMC7862700, “An all-to-all approach to the identification of sequence-specific readers for epigenetic DNA modifications on cytosine”.
